# Compounds with a hit are over-represented: about 1.7% of the library has one in this group of screens.
# KCNH2 WT inh – inhibitors of human wildtype KCNH2 potassium channel. AID 720551. Q12809. activity change, % at 1.84 µM. 340,000 tested, 0.37% active. U2OS, BacMam KCNH2, thallium flux FluxOr; stronger effect = lower value;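 active = maximum activity change below -70%; inconclusive = maximum activity change between -70% and -50%; inactive = maximum activity change above -50%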
#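 U2OS cells transduced with wild-type KCNH2 virus are loaded with FluxOr dye for 45 min, and thallium flux is measured in kinetic reads before and after stimulation buffer. Rate constants are normalized to DMSO controls.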
# USP1-UAF1 inh – blocks the human USP1/UAF1 deubiquitinase complex | O94782 | recombinant USP1/UAF1, Ub-Rhodamine cleavage fluorescence | Potency, µM (series often up to 57.1 µM), inactives show at the top dose activity change, negative = inhibition, hits mostly inhibitors | 390,000 tested, 0.23% active | AID 743255; active = well fitted inhibition curve with a large enough effect; inconclusive = small, poorly fitted or top-dose-only effect; inactive = no such curve, though single readings can be large or run the other way; also: potency is read from the fitted curve at half-maximal effect; nearly all actives have a fitted effect of over 60% in size
#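 USP1/UAF1 complex at 1 nM was preincubated with compound for 15 min at room temperature, then Ub-Rho substrate (150nM final) was added. Fluorescence (480/540 nm) was read kinetically, 6 reads every 60 seconds.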
# Giardia kill – kills Giardia lamblia; activity change, % at 7.66 µM, hits read low; Giardia lamblia trophozoite viability; AID 540267; 340,000 tested, 0.15% active; in the data active = activity change below about -80%; inconclusive = between about -30% and that limit;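 also: parasites exposed to compound for two days anaerobically before the ATP read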
#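 Media and compound were dispensed first, then trophozoites at 100 cells/well; plates sat 48 hrs at 37 deg C without oxygen before ATP luminescence reagent was added and read after 15-30 min at room temperature.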
# FBPA coupling cs – inhibits coupling enzyme system, counter-screen for aldolase hits | coupling enzyme system counterscreen, AmpLite Red fluorescence | activity change, negative = inhibition, % at 58.2 µM, hits read low | 290,000 tested, 0.67% active | AID 2472; in the data active = activity change below about -30%
#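 Coupling enzymes only (glyceraldehyde-3-phosphate) + compound, at 57.5 uM final, 10 min RT; add substrate/coupling/AmpLite Red mix, 20 min RT; fluorescence ex 525/em 598 nm. Actives flag coupling-system interference.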
# KCNH2 3.1 block – KCNH2 3.1 (human) potassium channel inhibition | U2OS KCNH2 3.1, thallium flux FluxOr; stronger effect = lower value | activity change, % (tested at about 1.8 µM) | 340,000 tested, 0.95% active | AID 720553;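 active = maximum activity change below -70%; inconclusive = maximum activity change from -70% to -50%; inactive = maximum activity change above -50%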;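 also: thallium influx rate constant from kinetic fluorescence after stimulation buffer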
#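 Normalized rate constant (relative to positive and negative DMSO controls) derived from a 2 min kinetic fluorescence read after stimulation; U2OS cells expressing the 3.1 isoform via virus at 1.77 x 10^8 /mL.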
# The depositor's hits bear a star; ? = inconclusive; · = no result given; ! = a repeat was not active. % is scaled to controls: 0 for no effect and ±100 for the full control effect.
SMILES,KCNH2 WT inh,USP1-UAF1 inh,Giardia kill,FBPA coupling cs,KCNH2 3.1 block
CCN1CCc2c(sc(NC(=O)Cc3ccccc3)c2C(N)=O)C1,-11,-22%,14,-1,26
O=C(Nc1ccccc1)c1cccc(N2CCCS2(=O)=O)c1,·,-17%,·,·,·
CC1CC=CC2C1C(=O)N(Cc1ccccc1)C2c1ccc(Br)cc1F (configuration not stated),·,·,-18,0,·
Cc1sc2ncn(CC(=O)Nc3cccc(C(F)(F)F)c3)c(=O)c2c1S(=O)(=O)N1CCC(C)CC1,·,-2%,·,·,·
CN(C)CCCNC(=O)C[C@H]1C[C@H](C(=O)N2CCCCC2)[C@@]2(CCc3ccccc3)c3[nH]c4ccc(Cl)cc4c3CCN2C1=O,-120*,-6%,-6,·,-47
Cc1ccc(Nc2ccccc2)cc1,-10,-20%,-26,-6,-1
COc1ccc(CCNC(=O)COC(=O)C23CC4CC(CC(C4)C2)C3)cc1,4,-8%,1,1,-13
C=C(C)c1cccc(C(C)(C)NC(=O)N2CCN(C(=O)OCC)CC2)c1,-1,-22%,·,·,-71*
COc1ccc(N(CC(=O)NCCSCc2ccccc2Cl)S(C)(=O)=O)cc1Cl,-1,-14%,-9,2,-74*
COc1ccccc1/C=C/CN1CCCC(CO)(CCc2ccccc2)C1 (configuration not stated),-26,-5%,-2,0,-75*
O=C(O)c1ccc2c3c(cccc13)C(=O)N(c1ccccc1)C2=O,-1,-20%,-15,-1,-104*
Oc1c(C=Nc2ccccc2)sc2ccccc12,-10,-21%,-15,0,-7
COc1cc(C2CC(=O)N3CN(c4ccccc4C)CSC3=C2C#N)cc(OC)c1OC (configuration not stated),·,·,·,-36*,·
Cc1cc(C(=O)COc2cccnc2[N+](=O)[O-])c(C)n1-c1ccccc1,0,-14%,-89*,0,5
O=C(Nc1ccc(F)cc1)N1CCOCC1,3,-3%,-10,1,-21
CCCCN(C)CCNC(=O)c1c2c(nc3ccccc13)C(=O)N(C1CCCCC1)C2,·,-21%,·,·,·
CN1C(=O)/C(=C/c2ccccc2OCc2cccc(F)c2)N(C)C1=S,5,-17%,12,-37*,-9
Cc1cccc2sc(NNC(=O)c3cc(=O)c4ccccc4o3)nc12,4,?,-13,-8,-4
Cc1ccc(C2CC(=O)N3CN(c4ccc(Br)cc4)CSC3=C2C#N)o1 (configuration not stated),5,-2%,0,-38*,9
CCOc1ccc(NC(=O)c2c(NCc3ccc(C)o3)sc3c2CCCCC3)cc1,·,7%,·,·,·
CC(=O)c1ccc(NC(=O)C(NC(=O)c2ccccc2)=C(C)C)cc1,-8,2%,-7,1,-4
CCc1sc(-c2cc3ccccc3oc2=O)nc1-c1ccc(C)cc1,·,·,17,·,·
CCCCN(CCCC)CCNC(=O)c1cn(CC)c2ccc(S(=O)(=O)N(C)C3CCCCC3)cc2c1=O,-70*,-12%,-1,1,-83*
CC(C)[C@H](NC(=O)OCc1ccccc1)C(=O)OCC(=O)N1C(C)CCCC1C (some centres not stated),-1,-5%,-12,·,1
S=C(NC1CCCCC1)N1CCN(c2ncccn2)CC1,11,-1%,8,3,22
SMILES,KCNH2 WT inh,USP1-UAF1 inh,Giardia kill,FBPA coupling cs,KCNH2 3.1 block
COc1cccc(NC(=O)C(Cc2ccccc2)N2Cc3ccccc3C2=O)c1 (configuration not stated),·,-14%,·,·,·
CN(C)c1cccc2c1c(NC(=O)Nc1ccccc1)nn2C,-1,?,3,-31*,17
Nc1nc(CN2CCN(Cc3ccc4c(c3)OCO4)CC2)nc(Nc2ccccc2)n1,-24,-1%,-9,8,-76*
CCN1CCN(C(=O)c2ccc3c(c2)N(Cc2ccc(F)cc2)C(=O)c2ccccc2S3(=O)=O)CC1,·,-11%,·,·,·
CCCN1CCN(C(=O)Cn2cnc3ccc(S(=O)(=O)N4CCC(C)CC4)cc3c2=O)CC1,-2,-17%,-12,0,-85*
C[C@@H]1CN([C@H](C)CO)S(=O)(=O)c2ccc(C#Cc3ccccc3F)cc2O[C@H]1CN(C)C(=O)c1ccc2c(c1)OCO2,8,-22%,·,·,-5
O=C(COC(=O)C1CC(=O)N(Cc2ccco2)C1)c1ccc(OC(=O)c2ccco2)cc1 (configuration not stated),-2,2%,-22,0,22
COc1ccc(-n2nc(C(=O)NCC(=O)NCCCN3CCCCCC3)c3ccccc3c2=O)cc1Cl,2,-28%,7,-4,-86*
CCN(C(=O)Cn1c(C(=O)OC)cc2oc3ccccc3c21)c1cccc(C)c1,·,-8%,·,·,·
OCCN(CCO)c1nc(N2CCCCC2)c2nc(N(CCO)CCO)nc(N3CCCCC3)c2n1,-4,28µM*,-7,2,-6
Nn1c(SCC(=O)N2CCCC2)nnc1-c1cccs1,-2,-13%,·,·,6
O=C(Nc1cnccn1)c1ccc(Cl)cc1,0,-9%,3,5,-7
CN(CC[C@@H](Oc1ccc(C(F)(F)F)cc1)c1ccccc1)CC(=O)O,·,·,·,-3,·
O=C(NCc1nnc2c(C(F)(F)F)cc(Cl)cn12)c1ccc2c(c1)OCO2,-160*,-18%,-4,2,11
CC1(C)CC(=O)c2c(oc3cc(O)c(O)cc23)C1,6,-20%,-7,-62*!,-4
O=[N+]([O-])c1nn(-c2ccccc2)[n+]([O-])c1N1CCN(c2ccccc2)CC1,1,-13%,-81*,3,-13
O=c1oc2ccc3ccccc3c2cc1-c1nc2c(s1)CCc1ccccc1-2,·,·,36,·,·
CCC(C(=O)Nc1cc(Cl)c(OC)cc1OC)c1ccccc1 (configuration not stated),-2,-15%,-28,-1,0
Clc1ccc(-c2noc3ncnc(NCCCN4CCN(c5ccccc5)CC4)c23)cc1,·,-23%,·,·,·
CN(c1ccc(OCC(=O)N2CCCC2)cc1)S(=O)(=O)c1ccc(Cl)cc1,-133*,-2%,-14,·,11
O=C(O)c1cccc(NS(=O)(=O)c2ccc(Oc3ccc(S(=O)(=O)Nc4cccc(C(=O)O)c4)cc3)cc2)c1,-144*,-21%,-14,·,1
COC(=O)C1=C(C)OC(N)=C(C#N)C1c1cccnc1 (configuration not stated),12,-6%,3,-3,4
CCc1cccc(NC(=O)C(NS(=O)(=O)c2ccc3nc(C)sc3c2)C(C)C)c1 (configuration not stated),·,-27%,·,·,·
C=CCNC(=O)c1ccc(CN(c2ccc(OCC)cc2)S(=O)(=O)c2ccc(C)cc2)cc1,?,-16%,12,1,-88*
CN(C)S(=O)(=O)Oc1ccc(C(=O)Nc2ccc([N+](=O)[O-])cc2)cc1,-9,-12%,2,-1,21
